Assay results published in the supplement of paper PMC12632987.

T1: USP38, Q8NB14
T1 chain: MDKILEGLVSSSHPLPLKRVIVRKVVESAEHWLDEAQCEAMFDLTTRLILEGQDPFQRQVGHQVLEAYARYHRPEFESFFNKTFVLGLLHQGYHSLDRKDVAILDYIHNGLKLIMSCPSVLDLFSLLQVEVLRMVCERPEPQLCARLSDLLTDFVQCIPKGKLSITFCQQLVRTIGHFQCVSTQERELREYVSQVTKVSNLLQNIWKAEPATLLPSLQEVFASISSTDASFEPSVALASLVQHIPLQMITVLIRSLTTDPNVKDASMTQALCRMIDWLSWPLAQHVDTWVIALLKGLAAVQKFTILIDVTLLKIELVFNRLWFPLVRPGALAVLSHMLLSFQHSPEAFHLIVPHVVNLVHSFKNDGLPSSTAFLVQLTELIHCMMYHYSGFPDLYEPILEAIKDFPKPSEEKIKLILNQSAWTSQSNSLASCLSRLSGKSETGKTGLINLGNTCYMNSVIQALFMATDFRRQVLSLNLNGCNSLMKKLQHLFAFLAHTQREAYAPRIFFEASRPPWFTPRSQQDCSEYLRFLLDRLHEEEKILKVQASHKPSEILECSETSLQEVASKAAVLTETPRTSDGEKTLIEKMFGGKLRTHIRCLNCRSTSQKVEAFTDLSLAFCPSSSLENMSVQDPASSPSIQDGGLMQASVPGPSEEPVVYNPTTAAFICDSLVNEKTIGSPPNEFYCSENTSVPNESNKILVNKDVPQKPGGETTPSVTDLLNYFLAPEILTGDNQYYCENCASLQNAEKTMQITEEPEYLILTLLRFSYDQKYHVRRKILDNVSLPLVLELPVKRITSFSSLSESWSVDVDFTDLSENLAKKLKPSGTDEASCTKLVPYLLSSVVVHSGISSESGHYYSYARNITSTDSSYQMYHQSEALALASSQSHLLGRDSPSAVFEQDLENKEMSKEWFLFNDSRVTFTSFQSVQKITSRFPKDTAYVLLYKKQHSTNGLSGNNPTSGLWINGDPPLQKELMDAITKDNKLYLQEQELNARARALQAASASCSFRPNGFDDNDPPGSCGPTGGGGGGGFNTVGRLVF


Target: T1, USP38, Q8NB14
Test: median log2 fold change of GCK-ALFA target abundance (FLAG IP / Myc IP barcode read proportion) (log2 ratio); each designed protein is fused to an ALFA-tag nanobody in HEK293 cells to bring the named protein to FLAG-tagged glucokinase (GCK); Myc marks an untargeted standard; higher = target protein stabilised (more abundant)
Conditions: target protein: 3xFLAG-MCP-GCK-ALFA reporter; HEK293 landing pad (RPLP)
Outline: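 Binders fused to an ALFA nanobody were recombined as a library into HEK293 landing-pad cells, which were induced with 2 μg mL^−1 doxycycline and then transfected to express a FLAG-tagged target and a Myc-tagged standard. After 48 h, circular RNA barcodes recovered by anti-FLAG and anti-Myc immunoprecipitation of lysates were reverse transcribed, amplified and sequenced. Each binder's target abundance is the median log2 ratio of FLAG to Myc barcode read proportions, from barcodes present at ≥10^−7 in both replicates, binders carrying ≥3 barcodes per replicate, a 10^−6 pseudocount and pooled replicates.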

Binder	median log2 fold change
usp_38_diff_out_18_14_274 (protein) SEELSEALKSNLESLKKDVEKDTKRTIELLKKNKDDPERVKRIVERAERNLEGVITFAEEVLKEAEKRGDEEVKKAAEELIKKAKEALEKIKEEAKKVLA	0.186
usp_38_diff_out_18_14_268 (protein) SEELAEAEVSNLKTLERDVKEDTERVIRLLRKNKDDPERVKRIYERAKRDLAGVRAYAEEVKRRAEEEGWEEVVAAAERLLKTIDEARKRIEEEYKRVME	-0.0262
usp_38_diff_out_18_14_263 (protein) SEELAQADIDALNLLKKDVEEDTERVIRLLEKSKDDPERVKRIYERALRNLAGVKKYAEEVKKEAEERGNEETIKAANELLKTIEEAKKRLEEKYKEVMK	0.123
usp_38_diff_out_18_14_260 (protein) SEELKEATISNLKSLKEDVKEDTERVIRLLKARKDDPEQVKRIYERAKRNLEGVKTYAEEVLKEAEEEGWEELKKAAEELLKEIEEAEKKIEAEVKEVLA	0.0949
usp_38_diff_out_18_14_270 (protein) SEELKKALLSNLESLKKDVKEYTERVLRLLEKRKDDPEQVERIVERAERDLAGVEEYAKEVLKEAKKLGDEELLKAAEELIKLTKEARERIEKKREEVLK	-0.331
usp_38_diff_out_18_14_259 (protein) SEELTEALISNLESLKEDVKKDTERVIRLLEKRKDDPEQVKRIKERFERDLAGVEKYAKEVLEEAKKEGNEKLAKAAEELLKTVEAARKEVEEKVAKVLA	-0.00381
usp_38_diff_out_18_14_269 (protein) SAELAAAKVSNLKTLKEDVERDTERVIRLLEANRDDPERVRRIHERALRNLEGVRKYAEEVKEEAEKEGDKETVKAAEELLKKIEEARRRIDARYAEVMA	0.153
usp_38_diff_out_18_14_267 (protein) SAELSEALKSNLETLTADVAADTDRVIRLLDARKDDPEAVKRIHERARRNLAGVEAYAEEVKAEAEKAGDAEVKAAAEKLLAAVAAARARIDARYAEVMA	0.0912
usp_38_diff_out_18_14_264 (protein) SEELSEAEKSALKLLKKDVEEETERVIRLLRQAKDDPERVKRIYERAKRNLAGVRKYAEEVLKRAEEAGDEETKKAAEELLKKIEEAEKRIEEEYKRVTA	0.118
usp_38_diff_out_18_14_273 (protein) SEERREALLSNLKSLKKDVKEYTKRVLKLLEKNKNDPERVKRIYERAKRNLAGVKAYAEEVLKEAKEEGDEETLKAAEELIKEAKEAEEKIKKKVEEVLK	-1.06
usp_38_diff_out_18_14_258 (protein) SAELEEATISNLKLLKEDVKKETERVIRLLEKNKDDPERVKRIYERAQRDLAGVETYAKEVLEEAKKNGWEEKEKAAKELLEEVDKAKEEIEKKVKEVLA	0.144
usp_38_diff_out_18_14_261 (protein) SEELSEAKISALKLLEKSVKEDTERKIRLLEKAKDDPERVKRIYERALRELAGVREYAEEVLKEAKEAGDEETAEAAKRLLKTIEEARERLEEEYKRVMA	0.0867
usp_38_diff_out_18_14_262 (protein) SEELAQADIDALNLLKEDVKKDTERKIRLLKKAKDDPELVKRIYERAKRNLEGVRTYAEEIKKRAEEAGDEETIKAAEELLKEIEEAEKKLEEAYKEVMA	0.391
usp_38_diff_out_18_14_272 (protein) DEELSEALLSNLKSLKEDVKEYTKRVLRLLEANKDDPERVKRIYERAERNLEGVEKFAEEVLKEAKERGDEEVQKAAKELKEEAKKAREEIKKKVKEVLA	-0.188
usp_38_diff_out_18_14_266 (protein) SEELDEALVKNLETLKKDVKENTERVIKLLRKNKDDPERVKRIYERAKRNLEGVKKYAEEVLKEAEKRGWKKTVKAAKELLKEVEEAKKKIEEEYKKVME	-0.521
usp_38_diff_out_18_14_271 (protein) SEELAAALQSNLESLERAVREDTERVIRLLEKNRDDPERVKRIVERAERDLAGVEAYAQEVLREARAAGDAATQEAAERLLEEARRAREEIRRKAEEVLA	-0.0538
